Compounds with a hit are over-represented: about 10% of the library has one in this group of screens.
HP1b chromo inh – blocks HP1-beta chromodomain binding to methylated histone tails; P83916; AlphaScreen HP1-beta / biotin-H3K9me3 peptide binding; Potency, µM (doses to about 114 µM), without a hit: at the top dose activity change, negative = inhibition, actives largely listed as inhibitors; 390,000 compounds, 0.56% hits; AID 540317; also: potency is read from the fitted curve at half-maximal effect; nearly all actives have a fitted effect of over 70% in size
Target sequence (P83916 whole entry, looked up): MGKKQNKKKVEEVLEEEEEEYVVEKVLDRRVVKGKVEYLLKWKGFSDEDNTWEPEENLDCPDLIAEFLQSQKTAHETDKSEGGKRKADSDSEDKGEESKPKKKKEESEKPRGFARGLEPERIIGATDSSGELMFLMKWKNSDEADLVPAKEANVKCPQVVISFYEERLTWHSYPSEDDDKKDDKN
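Compound inhibition of the preformed complex between 50 nM HP1-beta and 50 nM biotinylated H3K9me3 peptide was read by AlphaScreen. Buffer was PBS pH 7.4 with 0.01% Tween-20. Incubations ran 30 min at room temperature, with 10 ug/mL donor/acceptor beads.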
Six1-Eya2 blk – Six1/Eya2 interaction inhibition | 360,000 compounds, 0.56% hits | AlphaScreen GST-Six1/His-Eya2 binding, biochemical; hits give low values | activity change, % (no concentration beside the values) | Q15475+O00167; in the data active = activity change below about -65%; inconclusive = mostly about -30% to -63%; also: % is scaled to controls: 0 for no effect and ±100 for the full control effect
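Six1/Eya2 binding was read as AlphaScreen signal after compounds were pinned into GST-Six1 plus His-tagged Eya2 (5X stock 250/500 nM) in pH 8.0 Tris/NaCl/TCEP buffer, beads added, then incubated 1 h, 37 C, dark.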
BAZ2B block – inhibitors of human BAZ2B bromodomain; Q9UIF8; AlphaScreen BAZ2B-H3K14Ac peptide displacement; Potency, µM (highest dose often 114 µM), for the others: at the highest dose activity change, negative = inhibition, actives largely listed as inhibitors; 360,000 compounds, 4.4% hits; AID 504333; also: potency is read from the fitted curve at half-maximal effect; % is scaled to controls: 0 for no effect and ±100 for the full control effect; nearly all actives have a fitted effect of over 60% in size
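AlphaScreen displacement of biotin-H3(5-23)K14Ac peptide (50 nM final) from BAZ2B (50 nM final) in PBS pH 7.4, 0.01% Tween-20; complex preformed 30 min RT, then compounds (top 110 uM) 30 min RT, beads 20 min dark.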
JMJD2A Tudor inh – blocks the human JMJD2A Tudor domain; O75164; AlphaScreen JMJD2A-Tudor / H3K4me3 peptide binding; Potency, µM (titrated, usually from 114 µM), for the others: at the top dose activity change, negative = inhibition, usual class: inhibitors; 390,000 compounds, 4.4% hits; also: potency is read from the fitted curve at half-maximal effect; % is scaled to controls: 0 for no effect and ±100 for the full control effect; nearly all actives have a fitted effect of over 50% in size
CtBP-E1A inh – blocks the CtBP interaction with E1A | AlphaScreen GST-E1A/His-CtBP binding, 1536-well; hits give low values | activity change, % (concentration not given with the values) | 340,000 compounds, 0.49% hits | AID 651724; in the data active = activity change below about -65%; inconclusive = mostly about -30% to -63%; also: % is scaled to controls: 0 for no effect and ±100 for the full control effect
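AlphaScreen with 125 nM GST-E1A and 125 nM His-CtBP (5X stocks) in Tris pH 8.0, 300 mM NaCl, BSA, Tween 20, TCEP. Compounds preincubated 2 h at 37 deg C, then glutathione donor/nickel acceptor beads added for 1 h at 37 deg C in dark.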
G9a inh – G9a (human) methyltransferase inhibition; G9a H3K9 monomethylation, AlphaScreen, 2 h; Potency, µM (titrated, usually from 102 µM), for inactives: at the top dose activity, negative = inhibition, hits mostly inhibitors; 350,000 compounds, 8.8% hits; AID 504332; also: potency is read from the fitted curve at half-maximal effect; % is scaled to controls: 0 for no effect and ±100 for the full control effect; nearly all actives have a fitted effect of over 75% in size
Target sequence (Q96KQ7 913-1193 limits assumed): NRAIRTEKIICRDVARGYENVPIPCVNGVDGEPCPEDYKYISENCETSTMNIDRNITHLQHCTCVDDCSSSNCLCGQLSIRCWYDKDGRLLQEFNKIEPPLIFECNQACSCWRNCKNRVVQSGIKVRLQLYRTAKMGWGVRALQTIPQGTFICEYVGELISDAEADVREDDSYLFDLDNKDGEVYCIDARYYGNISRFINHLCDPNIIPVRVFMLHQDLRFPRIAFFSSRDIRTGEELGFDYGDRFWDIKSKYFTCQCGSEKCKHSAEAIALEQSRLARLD
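G9a (20 nM) was preincubated 15 min with compound, then reacted 2 h at room temperature with 500 nM biotin-H3K9 peptide and 20 µM SAM. Monomethyl-H3K9 detected by AlphaScreen using anti-H3K9me1 antibody.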
* marks the source's active call; other numbers are inactive results; u = inconclusive; x = no result shown; ! = not confirmed by another sample; [ ] = dose if it differs, or a comment. Unless noted, calls follow the shape of the dose curve; as a rule, active = well fitted inhibition curve with a large enough effect; inconclusive = small, poorly fitted or top-dose-only effect; inactive = no such curve, though single readings can be large or run the other way.

SMILES	HP1b chromo inh	Six1-Eya2 blk	BAZ2B block	JMJD2A Tudor inh	CtBP-E1A inh	G9a inh
CCc1ccc2c(c1)NC(c1ccc(C)cc1)=NC(c1cccs1)=N2	u	x	25.1µM*	44.7µM*	x	12.6µM*
O=C1/C(=C/c2ccc(F)cc2)SC(=S)N1Nc1ncc(C(F)(F)F)cc1Cl	-5.4%	-13.8	-3.7%	63.1µM*	u	44.7µM*
Clc1ccc(C2Nc3cccc4cccc(c34)N2)cc1Cl	0.0%	-5.3	u	-12.2%	x	x
CCOC(=O)c1c(Oc2ccc(C(=O)OC)cc2)nnc(-c2ccccc2)c1-c1ccccc1	34.5%	x	-16.3%	-19.1%	x	-26.5%[59 µM]
Cn1c(N)c(C(=O)COC(=O)COc2ccccc2C#N)c(=O)n(C)c1=O	56.5%	3.3	-4.9%	-10.3%	12.5	4.6%
COC(=O)c1ccccc1NC(=O)c1ccc2c(c1)CCN2S(=O)(=O)c1ccc(Cl)cc1	63.0%	x	-0.3%	-9.4%	x	-3.0%[59 µM]
COc1ccc(/C=N/n2c(-c3cccs3)n[nH]c2=S)cc1	-16.8%	-6.5	-37.1%	44.7µM*	-18.8	u
CCOc1ccc(NC(=O)c2cccc(-n3cccc3)c2)cc1S(=O)(=O)N1CCOCC1	x	x	5.01µM*	x	x	-7.5%[2.33 µM]
COc1ccc(CNS(=O)(=O)c2ccc(C)cc2)cc1	57.7%	2.0	x	-2.1%	9.9	x
COc1ccc(-n2c(Cc3cccn3C)nnc2SCC(=O)Nc2ccc(C(C)=O)cc2)cc1	9.6%	-21.0	u	-25.4%	-3.4	50.1µM*
Cc1sc2ncn(CC(=O)N(C)C3CCCCC3)c(=O)c2c1C	-2.2%	0.0	8.7%	-20.3%	4.9	39.8µM*
O=C(CSc1nnc(SCc2ccccc2)s1)N/N=C/C=C\c1ccco1	u	-20.4	14.1µM*	12.6µM*	0.3	10µM*
Cc1c(C(=O)O)cccc1-n1c(C)cc(/C=C(/C#N)C(=O)NCc2ccccc2)c1C	16.8%	47.9	56.2µM*	-16.1%	-1.0	50.1µM*
CC1CCC(=NNc2ccc(C(F)(F)F)cc2[N+](=O)[O-])CC1 (stereo not given)	u	u	10µM*	39.8µM*	-5.8	3.55µM*
COc1ccc(C2Nc3ccccc3C(=O)N2Cc2ccco2)cc1COc1ccc(N)cc1 (stereo not given)	x	x	x	22.4µM*	x	x
C/C(=N\Nc1ccccn1)c1ccc2c(c1)OCO2	-7.5%	-6.3	u	-15.6%	-27.2	8.1%
Cc1cccc(NC(=O)COc2coc(CN3CCc4ccccc4C3)cc2=O)c1	36.8%	2.8	18.7%	-12.8%	-23.5	-35.1%
COc1ccccc1CNC(=O)Cc1ccccc1	47.0%	2.7	2.4%	-1.1%	1.2	u
CCCOc1ccc(C(=O)NNC(=O)CCNC(=O)c2ccco2)cc1OC	9.2%	6.3	3.4%	-4.1%	-19.0	3.7%
N#Cc1c(N)sc2c1CCCCCC2	u	-3.9	u	u	-11.7	17.8µM*
CCOc1ccc(NC(=O)CSc2nnc(-c3ccc(OCC)cc3)o2)cc1	44.0%	x	2.2%	-12.6%	x	-25.9%[59 µM]
CCOc1ccc(-c2cn(-c3ccccc3OC)c(=S)[nH]2)cc1	13.7%	-6.3	-34.9%	-28.7%	-2.2	u
COc1cc(NS(=O)(=O)c2ccc(NC(=S)NC(=O)c3sc4cc(F)ccc4c3Cl)cc2)nc(OC)n1	u	0.0	-28.6%	u	4.2	u
CCn1c2ccccc2c2cc(CN3CCN(Cc4ccccc4Cl)CC3)ccc21	u	x	50.1µM*	7.08µM*	x	3.55µM*
Cn1c(=O)c2c(nc(CN3CCc4ccccc4C3)n2Cc2cccc(Cl)c2)n(C)c1=O	42.7%	-5.4	-1.2%	-27.5%	0.1	8.91µM*
SMILES	HP1b chromo inh	Six1-Eya2 blk	BAZ2B block	JMJD2A Tudor inh	CtBP-E1A inh	G9a inh
COc1ccc(Cl)cc1NC(=O)CSc1nccn1-c1ccc(Cl)cc1	-8.3%[57 µM]	x	-23.6%	-15.8%	x	-32.3%[59 µM]
CC(C)(O)C(=O)NNC(=S)Nc1ccc(F)c(Cl)c1	6.0%	4.4	-1.1%	-15.3%	15.0	44.7µM*
Cc1c(NS(=O)(=O)c2ccc3c(c2)Cc2ccccc2-3)c(=O)n(-c2ccccc2)n1C	35.9%	0.9	-29.2%	-18.4%	x	-8.2%
O=C(CN1CSCC1=O)N1CCN(S(=O)(=O)c2ccc(Cl)cc2)CC1	40.6%	-0.6	-4.6%	1.0%	8.9	2.3%[59 µM]
O=C(CSc1cnc2ccccc2n1)c1ccc(F)cc1	42.1%	-2.1	8.9%	3.1%	1.3	7.08µM*
CCCOc1ccc(F)cc1-c1cc(C(=O)Nc2ccc(C)c(NS(C)(=O)=O)c2)[nH]n1	x	2.5	x	x	-28.9	x
CCc1nnc(NC(=O)C2CCN(C(=O)c3ccco3)CC2)s1	-3.5%	11.7	-11.4%	-12.7%	3.9	u
CC(=O)c1ccc(NC(=O)CSc2ccc(-c3ccco3)nn2)cc1	27.3%	-10.4	-19.8%	-12.5%	0.3	u
CC(=O)c1cccc(NC(=O)c2cnn(-c3cccc(C)c3)c2-n2cccc2)c1	49.1%	x	-1.7%	-3.2%	x	-0.3%[59 µM]
Oc1ccc(/C=N/Nc2cc(N3CCCC3)nc(N3CCCC3)n2)cc1	18.8%	-8.0	-1.3%	-9.9%	-3.7	3.0%
O=C1CCc2cc(S(=O)(=O)NC3CCCCC3)cc3c2N1CC3	21.3%	-3.1	-28.8%	-6.2%	8.8	50.1µM*
Cc1ccc2c(c1C)-c1c(ccc(C)c1C)C(=O)C2=O	15.8µM*	u	x	50.1µM*	-2.0	x
O=C(O)c1ccc(-n2c(=O)c3ccccc3c3ccccc3c2=O)cc1	50.9%	u	89.1µM*	-17.5%	-0.2	12.2%[0.501 µM]
Oc1ccccc1C(=S)N1CCCCCC1	33.5%	-1.5	-7.7%	-14.4%	4.1	u
Cc1c(C)n(Cc2ccccc2)c2ccc(C(=O)NCC(C)c3ccccc3)cc12 (stereo not given)	-6.1%	x	-12.4%	u	x	-33.1%[59 µM]
O=C(NCCc1ccccc1)C1CCCN(c2cnccn2)C1 (stereo not given)	u	6.3	-6.6%	28.2µM*	x	x
O=C(NCCn1cc(SCc2ccc(Cl)cc2)c2ccccc21)c1cccs1	36.7%	x	-35.0%	-11.2%	x	-0.7%[59 µM]
CC(=O)c1c(C)nn(CC(O)COc2ccc3ccccc3c2)c1C (stereo not given)	31.5%	-1.9	1.2%	-3.8%	5.5	10.6%[0.501 µM]
Cc1ccc(CNC(=O)c2c(-c3ccc(Br)cc3)noc2C)o1	18.5%[57 µM]	x	0.0%	-16.2%	x	30.2%[59 µM]
CCn1ccnc1CNC(=O)CC1C(=O)NCCN1CC(c1ccccc1)c1ccccc1 (stereo not given)	30.2%	-0.7	-0.7%	-17.4%	-1.7	x
O=S(=O)(NCC(c1cccnc1)N1CCN(c2ccc(F)cc2)CC1)c1cc(F)ccc1F (stereo not given)	11.0%	-2.4	x	u	-2.5	x
